Screens: PubChem, National Center for Advancing Translational Sciences (NCATS)
Most compounds without a hit are left out; they make up all but 7.3% or so of the library.
Luc counter – Counterscreen for Luciferase (Kinase-Glo TM) Inhibition. Potency, µM (doses to about 38.3 µM), for inactives: at the highest dose activity change, negative = inhibition, usual class: inhibitors. hit rate 0.28% among 200,000. Luciferin 4-monooxygenase (Photuris pensylvanica), Q27757. Kinase-Glo luciferase, ATP luminescence, 8 min. AID 1379, 2008; further: on the % scale 0 is the no-effect control and ±100 the full control effect; nearly all actives have a fitted effect of over 60% in size
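Light output from Kinase-Glo luciferase with luciferin and 10 uM ATP in 50 mM imidazole pH 7.2, KCl, MgCl2, Tween 20, BSA; compound pin-delivered, 8-min ambient incubation, then luminescence read.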
NPC1 prom act – qHTS Assay for NPC1 Promoter Activators; Huh7 NPC1 promoter luciferase reporter, 24 h; Potency, µM (titrated, usually from 9.22 µM), for the others: at the highest dose activation, most hits filed as activators; hit rate 2.4% among 320,000; further: % of control where 0% means no effect; nearly all actives have a fitted effect of over 60% in size
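Stably transfected Huh7 (NPC1 promoter→luciferase), 1500 cells/well in Opti-MEM + 10% FBS, 2 h settle, then compound 24 h at 37 °C. Luminescence after 10 min with Amplite reagent.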
SMN2 splice enh – qHTS Assay for Enhancers of SMN2 Splice Variant Expression | HEK293 SMN2-luciferase splicing reporter, luminescence, 30-36 h | hit rate 2.8% among 210,000 | Potency, µM (top dose mostly 46.1 µM), inactives show at the highest dose activity change, positive = activation, hits mostly activators; further: % of control where 0% means no effect; nearly all actives have a fitted effect of over 55% in size
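HEK293 cells carry an SMN2 minigene-luciferase reporter in which exon 7 inclusion puts luciferase in frame. Cells were seeded at 2000 cells/well, attached for 10-12 hours, then exposed to compounds for 30-36 hours at 37C before ONE-Glo luminescence.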
FLuc counter – qHTS profiling assay for firefly luciferase inhibitor/activator using purifed enzyme and Km concentrations of substrates (counterscreen for miR-21 project); Luciferin 4-monooxygenase (Photinus pyralis), P08659; purified FLuc, Km substrates, luminescence inhibition; Potency, µM (top dose mostly 57.5 µM), inactives show at the highest dose activity change, negative = inhibition, actives largely listed as inhibitors; hit rate 6.9% among 360,000; AID 588342, 2011;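 further: plate controls were vehicle for no effect and reference inhibitor for full effect; nearly all actives have a fitted effect of over 55% in size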
Target sequence (P08659 whole entry, looked up): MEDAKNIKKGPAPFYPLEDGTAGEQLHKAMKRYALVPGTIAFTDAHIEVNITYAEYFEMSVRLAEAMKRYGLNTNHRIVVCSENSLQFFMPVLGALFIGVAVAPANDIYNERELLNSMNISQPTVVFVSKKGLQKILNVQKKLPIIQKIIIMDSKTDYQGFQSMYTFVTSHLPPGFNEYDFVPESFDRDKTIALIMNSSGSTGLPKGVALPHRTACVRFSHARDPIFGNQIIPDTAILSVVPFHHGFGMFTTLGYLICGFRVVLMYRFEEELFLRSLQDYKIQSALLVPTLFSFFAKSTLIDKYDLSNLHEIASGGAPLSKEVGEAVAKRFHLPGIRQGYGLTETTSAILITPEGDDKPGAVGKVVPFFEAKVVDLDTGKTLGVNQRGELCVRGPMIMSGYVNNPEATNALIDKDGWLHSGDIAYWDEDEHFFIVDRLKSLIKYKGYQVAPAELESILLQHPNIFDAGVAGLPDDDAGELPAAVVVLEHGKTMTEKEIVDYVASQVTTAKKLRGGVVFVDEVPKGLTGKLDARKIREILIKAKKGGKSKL
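Purified P. pyralis luciferase, 10 nM final, with Km-level 10 uM D-luciferin and 10 uM ATP in 50 mM Tris acetate pH 7.5, 10 mM Mg acetate, 0.01% Tween-20, 0.05% BSA; 6-point qHTS titration about 60 µM downward; luminescence read.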
Rab9 promoter act – qHTS Assay for Rab9 Promoter Activators | hit rate 2.8% among 320,000 | Potency, µM (titrated, usually from 9.22 µM), without a hit: top-dose activation, negative = inhibition, actives largely listed as activators | Huh7 Rab9 promoter-luciferase reporter, luminescence, 24 h | AID 485297, 2010; further: % of control where 0% means no effect; nearly all actives have a fitted effect of over 60% in size
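Luminescence read-out: Huh7 cells stably expressing Rab9-luciferase, treated 24 h with compound at 37 °C, then lysed with luciferase reagent for 10 min at ambient before reading.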
ELG1 genotoxic – qHTS screen for small molecules that induce genotoxicity in human embryonic kidney (HEK293T) cells expressing luciferase-tagged ELG1; HEK293T ELG1-luciferase reporter, luminescence, 16 h; Potency, µM (top dose mostly 46 µM), for inactives: at the top dose activity change, positive = activation, usual class: activators; hit rate 1.3% among 330,000; AID 504466, 2011; further: % of control where 0% means no effect; nearly all actives have a fitted effect of over 60% in size
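Cells (2,000/well) expressing the ELG1-luciferase fusion are dosed by pin tool and kept 16 hr at 37 °C, 5% CO2. Signal comes from ONE-Glo luciferase reagent after 30 min at room temperature.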
* hit, by the source's call; u = inconclusive; x = no result given; [ ] = dose if it differs, or a comment. The call rests on the fitted dose curve; in most records, active means well fitted curve in the direction sought with a large enough effect; inconclusive means small, poorly fitted or top-dose-only effect, or another doubt; inactive means no such curve, though single readings can be large; an effect the other way counts as inactive or inconclusive. Potency means the concentration at half of the fitted maximal effect.

SMILES	Luc counter	NPC1 prom act	SMN2 splice enh	FLuc counter	Rab9 promoter act	ELG1 genotoxic
COC(=O)c1ccccc1S(=O)(=O)N1CCc2nc(-c3ccccc3)c3c(c2C1)CO[C@@H](C)C3	-7%[7.66 µM]	x	-4%[9.22 µM]	x	x	x
CCn1c(=O)cc(SCC(=O)N2CCN(C3CCCCC3)CC2)c2ccccc21	4%	-7%	10µM*	3%	-11%	15%
O=C(c1cc(S(=O)(=O)N2CCCC2)c[nH]1)N1CCN(c2cccc(Cl)c2)CC1	x	x	x	-8%	x	x
Cc1ccc(C)c(N2CCN(c3nc4ccccc4c(=O)n3-c3ccccc3)CC2)c1	x	x	0%	-7%	x	x
Cc1cc(C(=O)CSc2nc3ccccc3[nH]2)c(C)n1Cc1ccco1	-1%	0.71µM*	u	0.76µM*	0.5µM*	u
O=C(COc1ccccc1)Nc1nccs1	10µM*	1µM*	5µM*	11µM*	3.5µM*	u
COc1ccc(-c2c(C)nn3c4c(cnc23)C(=O)CC(c2ccc(C)cc2)C4)cc1 (stereo not given)	x	x	4%	-5%	x	x
Oc1[nH]c2ccccc2c1/C=N/c1nccs1	-7%	u	u	12µM*	u	8%
O=C(O)c1cc(N/N=C/c2ccc(-c3ccc(F)cc3)o2)ccc1Cl	x	u	x	9.5µM*	u	u
CSc1ccc(C2N=C(c3ccccc3)NO2)cc1 (stereo not given)	x	1.3µM*	x	8.5µM*	1.8µM*	u
CCc1ccc(OCC(=O)N(Cc2ccc(C(C)C)cc2)C2CCS(=O)(=O)C2)cc1 (stereo not given)	x	x	-12%	1%	x	x
Nc1nc2sc3c(c2c(=O)s1)CCCC3	-1%	29%	u	11µM*	u	16µM*
Cc1ccc(NC(=O)c2c(C)nc(Nc3nc4ccccc4o3)nc2C)cc1	-3%	-1%	-8%	1%	-1%	2%
CCCCCCCCC/C(=N\O)c1ccccn1	-4%	u	-74%	17µM*	u	u
CC(C)c1ccccc1NC(=O)C(Cc1c[nH]c2ccccc12)NC(=O)OC(C)(C)C (stereo not given)	x	x	18%	3%	x	x
O=C(NCC1CCCO1)c1ccccc1-c1nc(-c2ccc(F)cc2)no1 (stereo not given)	-4%	1%	-42%	u	-1%	-5%
CCOc1ccc2nc(NC(=O)c3cccnc3)sc2c1	-13%	1.6µM*	7.9µM*	1.5µM*	0.89µM*	u
Cc1ccc(NC(=O)c2ccc3c(c2)OCCO3)nc1	x	0.63µM*	x	1.3µM*	0.35µM*	u
Cc1ccccc1-c1cc2nccc(-c3cc(Cl)ccc3O)n2n1	x	x	3%	-2%	x	x
Cc1ccc(-c2nnc(N)o2)cc1	-2%	0%	15%	u	-1%	9%
CCn1c(O)c(C=NC2CCCC(C)C2C)sc1=S (stereo not given)	x	u	x	15µM*	u	u
Cc1ccc(C)c(-c2csc(NC(=O)C3=COCCO3)n2)c1	x	-2%	x	u	0%	u
CCN(CC)S(=O)(=O)c1nnc(NC(=O)c2ccc(C(C)C)cc2)s1	x	x	x	9.5µM*	x	x
CCOC(=O)c1c(C)[nH]c(C)c1S(=O)(=O)N1CCC(C(=O)Nc2ccccc2CC)CC1	x	x	x	-7%	x	x
CCn1cnc2cc(NC(=O)c3cccs3)ccc21	-16%	3.5µM*	13µM*	15µM*	2.2µM*	u
SMILES	Luc counter	NPC1 prom act	SMN2 splice enh	FLuc counter	Rab9 promoter act	ELG1 genotoxic
O=C(c1ccco1)N1CCN(c2nc3c(F)cc(F)cc3s2)CC1	x	x	x	24µM*	x	x
COc1ccc(C2C(=O)N(C3CCCCCC3)CC(=O)N2Cc2ccc(C)cc2)cc1 (stereo not given)	x	x	x	6%	x	x
Cc1[nH]c2ccccc2c1/C=N/Nc1ccc([N+](=O)[O-])cc1	x	0%	x	u	0%	-1%
COC(=O)C1=CN(c2cccc(C)c2)C=C(C(=O)OC)C1c1cc(OC)c(O)c([N+](=O)[O-])c1	-2%	-3%	-4%	17µM*	-2%	-8%
COc1ccc(C(=O)Nc2ccc(C(=O)N3CCCCC3C)cc2)c(OC)c1OC (stereo not given)	x	2%	x	-3%	-3%	1%
Cc1cc(OCC(=O)Nc2ccc(C(=O)OC3CCCCC3)cc2)cc(C)c1Cl	x	x	1%	-5%	x	x
O=C(N/N=C/c1cc(Cl)c(O)c(Cl)c1)c1cc2c(ccc3ccccc32)o1	x	10%	x	2.1µM*	12%	-6%
CC1(C)OC(=O)C(=CNc2cccc(C(=O)O)c2)C(=O)O1	1%	24%	0%	15µM*	u	1%
CCN1CCCC1Cn1c(-c2ccccc2)nc2c(NCCOC)nc(C)nc21 (stereo not given)	-3%	x	-13%	x	x	x
COC(=O)Nc1nc2ccc(C(=O)c3ccc(F)cc3)cc2[nH]1	x	-20%	x	3%	-20%	x
CCCn1ccc2c(OCC(=O)NCc3ccccc3Cl)cccc2c1=O	x	x	x	-6%	x	x
O/N=C1/CC/C(=N\O)c2nn(-c3ccccc3)nc21	u	18%	u	u	24%	11%
CCOC(=O)c1c(NC(=O)CCCOc2ccc(C(C)(C)C)cc2)sc2c1CCCC2	x	x	-5%	-6%	x	x
Brc1ccc(-c2ncc3ccccn23)cc1	x	3.2µM*	x	13µM*	3.2µM*	u
CCOc1ccc(C(=O)NCC(=O)OCC(=O)Nc2nnc(-c3ccccc3)o2)cc1	x	1%	x	13µM*	3%	3%
CCOC(=O)CC(=O)COc1nc2cc3c(nc2o1)CCCC3	x	-3%	x	13µM*	18%	u
CN(C)c1ccc(NC(=O)c2cn(-c3ccccc3)nc2-c2cccs2)cc1	0%	13%	23%	6.7µM*	6%	11%
COc1ccccc1/C=C/C=N/NC(=O)c1cccs1	x	2.5µM*	x	11µM*	3.2µM*	u
Cc1ccc(NC(=O)c2cc(-c3ccc(C)o3)nc3ccccc23)cc1	-1%	1%	10%	u	9%	5%
CCOC(=O)CSc1nc(-c2ccc(OC)cc2)ns1	2%	-1%	29%	24µM*	1%	-1%
Cc1ccsc1-c1ccnc(-n2cccc2)n1	-7%	4%	-13%	u	12%	0%
CS(=O)(=O)C1=NSC2=NC(=O)/C(=C\c3ccc(OC(=O)c4ccco4)c(Br)c3)C(=N)N21	x	-1%	x	13µM*	2%	3%
COc1ccc(Nc2ccc([N+](=O)[O-])cn2)cc1	x	u	x	u	u	0%
CC(C)N(C)C1CCN(C(=O)Nc2ccc(Cl)cc2)CC1	-5%	11%	17%	0%	2%	1%
